# Laboratory results from PMC11006913.
# Where a chain is given by its changes, count along the chain named.
# What was measured:
# Test in all cases: PBM; 200 nM protein, PBS
# Details in all cases: dsDNA, one strand shown
# HOXB9 [1] = molecular target: HOXB9 (Homo sapiens, UniProt P17482 171-250, T197M)
# HOXC9 [2] = molecular target: HOXC9 (Homo sapiens, UniProt P31274 178-260, K195R)
# VENTX [3] = molecular target: T1, VENTX (Homo sapiens, UniProt O95231 78-163)
# T1 sequence: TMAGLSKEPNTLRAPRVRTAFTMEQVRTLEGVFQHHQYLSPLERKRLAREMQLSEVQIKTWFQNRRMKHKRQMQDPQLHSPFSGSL
# PAX4 [4] = molecular target: T2, PAX4 (Homo sapiens, UniProt O43316 9-242, R200K)
# T2 sequence: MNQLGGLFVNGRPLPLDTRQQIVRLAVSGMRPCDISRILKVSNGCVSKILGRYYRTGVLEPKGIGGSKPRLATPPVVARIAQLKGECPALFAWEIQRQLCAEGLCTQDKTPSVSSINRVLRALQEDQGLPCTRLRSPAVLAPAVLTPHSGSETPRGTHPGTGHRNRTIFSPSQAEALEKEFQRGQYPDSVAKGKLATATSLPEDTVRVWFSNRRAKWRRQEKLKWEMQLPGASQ
# VENTX [5] = molecular target: T3, VENTX (Homo sapiens, UniProt O95231 78-163, Y115F)
# T3 sequence: T1 sequence with Y38F
# PAX4 [6] = molecular target: T4, PAX4 (Homo sapiens, UniProt O43316 9-242)
# T4 sequence: T2 sequence with K192R
# PAX4 [7] = molecular target: T5, PAX4 (Homo sapiens, UniProt O43316 9-242, R200Q)
# T5 sequence: T2 sequence with K192Q
# HOXC9 [8] = molecular target: HOXC9 (Homo sapiens, UniProt P31274 178-260, R193K)
# Sequence of HOXC9 (Homo sapiens, UniProt P31274 178-260, R193K) (P31274 178-260 R193K): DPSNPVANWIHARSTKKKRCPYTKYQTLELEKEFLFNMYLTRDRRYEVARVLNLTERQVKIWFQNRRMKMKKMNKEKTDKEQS
# HOXA2 [9] = molecular target: HOXA2 (Homo sapiens, UniProt O43364 129-215, R185K)
# Sequence of HOXA2 (Homo sapiens, UniProt O43364 129-215, R185K) (O43364 129-215 R185K): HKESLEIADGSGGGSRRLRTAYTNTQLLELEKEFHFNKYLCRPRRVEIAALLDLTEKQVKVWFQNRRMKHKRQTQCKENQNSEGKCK
# PAX4 [10] = molecular target: T6, PAX4 (Homo sapiens, UniProt O43316 9-242, F177V)
# T6 sequence: T2 sequence with F169V, K192R
# HOXC10 = HOXC10 (Homo sapiens, UniProt Q9NYD6 254-340, K271E)
# Sequence of HOXC10 (Q9NYD6 254-340 K271E): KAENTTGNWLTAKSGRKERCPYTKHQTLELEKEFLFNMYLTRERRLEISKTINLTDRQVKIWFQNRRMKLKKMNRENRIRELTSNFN
# PAX4 [11] = molecular target: T7, PAX4 (Homo sapiens, UniProt O43316 9-242, F177Y)
# T7 sequence: T2 sequence with F169Y, K192R
# VAX1 = VAX1 (Homo sapiens, UniProt Q5SQQ9 86-172)
# Sequence of VAX1 (Q5SQQ9 86-172): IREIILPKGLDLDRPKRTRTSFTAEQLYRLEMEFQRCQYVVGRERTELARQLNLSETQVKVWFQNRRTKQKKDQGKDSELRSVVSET
# HOXB9 [12] = molecular target: HOXB9 (Homo sapiens, UniProt P17482 171-250, R186Q)
# Sequence of HOXB9 (Homo sapiens, UniProt P17482 171-250, R186Q) (P17482 171-250 R186Q): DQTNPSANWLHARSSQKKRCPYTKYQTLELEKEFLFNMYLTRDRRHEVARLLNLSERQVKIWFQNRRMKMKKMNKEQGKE
# HOXC9 [13] = molecular target: HOXC9 (Homo sapiens, UniProt P31274 178-260, R222W)
# Sequence of HOXC9 (Homo sapiens, UniProt P31274 178-260, R222W) (P31274 178-260 R222W): as the sequence (P31274 178-260 R193K) above, with K16R, R45W counted along it
# PAX4 [14] = molecular target: T8, PAX4 (Homo sapiens, UniProt O43316 9-242, R227W)
# T8 sequence: T2 sequence with K192R, R219W
# HOXA2 [15] = molecular target: HOXA2 (Homo sapiens, UniProt O43364 129-215, Y150S)
# Sequence of HOXA2 (Homo sapiens, UniProt O43364 129-215, Y150S) (O43364 129-215 Y150S): as the sequence (O43364 129-215 R185K) above, with Y22S, K57R counted along it
# HOXA2 [16] = molecular target: HOXA2 (Homo sapiens, UniProt O43364 129-215)
# Sequence of HOXA2 (Homo sapiens, UniProt O43364 129-215) (O43364 129-215): as the sequence (O43364 129-215 R185K) above, with K57R counted along it
# Sequence of HOXB9 (Homo sapiens, UniProt P17482 171-250, T197M) (P17482 171-250 T197M): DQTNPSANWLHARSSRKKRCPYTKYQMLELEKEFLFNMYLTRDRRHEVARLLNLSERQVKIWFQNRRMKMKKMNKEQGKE
# Sequence of HOXC9 (Homo sapiens, UniProt P31274 178-260, K195R) (P31274 178-260 K195R): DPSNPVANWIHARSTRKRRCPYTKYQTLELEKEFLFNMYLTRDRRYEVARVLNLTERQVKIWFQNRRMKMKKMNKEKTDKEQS
Sequence,binding signal (HOXB9 [1]),binding signal (HOXC9 [2]),binding signal (VENTX [3]),binding signal (PAX4 [4]),binding signal (VENTX [5]),binding signal (PAX4 [6]),binding signal (PAX4 [7]),binding signal (HOXC9 [8]),binding signal (HOXA2 [9]),binding signal (PAX4 [10]),binding signal (HOXC10),binding signal (PAX4 [11]),binding signal (VAX1),binding signal (HOXB9 [12]),binding signal (HOXC9 [13]),binding signal (PAX4 [14]),binding signal (HOXA2 [15]),binding signal (HOXA2 [16])
CAATTAAC,"9.98 upbm affinity estimate (log intensity, higher = more binding, comparable within an allelic series)","12.5 upbm affinity estimate (log intensity, higher = more binding, comparable within an allelic series)","12.8 upbm affinity estimate (log intensity, higher = more binding, comparable within an allelic series)","11.5 upbm affinity estimate (log intensity, higher = more binding, comparable within an allelic series)","11.9 upbm affinity estimate (log intensity, higher = more binding, comparable within an allelic series)","12.1 upbm affinity estimate (log intensity, higher = more binding, comparable within an allelic series)","12 upbm affinity estimate (log intensity, higher = more binding, comparable within an allelic series)","12.5 upbm affinity estimate (log intensity, higher = more binding, comparable within an allelic series)","13.3 upbm affinity estimate (log intensity, higher = more binding, comparable within an allelic series)","10.6 upbm affinity estimate (log intensity, higher = more binding, comparable within an allelic series)","11.8 upbm affinity estimate (log intensity, higher = more binding, comparable within an allelic series)","10.9 upbm affinity estimate (log intensity, higher = more binding, comparable within an allelic series)","13 upbm affinity estimate (log intensity, higher = more binding, comparable within an allelic series)","11.4 upbm affinity estimate (log intensity, higher = more binding, comparable within an allelic series)","10.9 upbm affinity estimate (log intensity, higher = more binding, comparable within an allelic series)","10.8 upbm affinity estimate (log intensity, higher = more binding, comparable within an allelic series)","10.8 upbm affinity estimate (log intensity, higher = more binding, comparable within an allelic series)","12.3 upbm affinity estimate (log intensity, higher = more binding, comparable within an allelic series)"
ACTAATTG,–,–,"12.9 upbm affinity estimate (log intensity, higher = more binding, comparable within an allelic series)","11.5 upbm affinity estimate (log intensity, higher = more binding, comparable within an allelic series)","11.9 upbm affinity estimate (log intensity, higher = more binding, comparable within an allelic series)","12.1 upbm affinity estimate (log intensity, higher = more binding, comparable within an allelic series)","12 upbm affinity estimate (log intensity, higher = more binding, comparable within an allelic series)",–,"13.3 upbm affinity estimate (log intensity, higher = more binding, comparable within an allelic series)","10.3 upbm affinity estimate (log intensity, higher = more binding, comparable within an allelic series)",–,"10.7 upbm affinity estimate (log intensity, higher = more binding, comparable within an allelic series)","13.3 upbm affinity estimate (log intensity, higher = more binding, comparable within an allelic series)",–,–,"10.8 upbm affinity estimate (log intensity, higher = more binding, comparable within an allelic series)","10.8 upbm affinity estimate (log intensity, higher = more binding, comparable within an allelic series)","12.4 upbm affinity estimate (log intensity, higher = more binding, comparable within an allelic series)"
CCTAATTA,–,–,"13 upbm affinity estimate (log intensity, higher = more binding, comparable within an allelic series)","12.1 upbm affinity estimate (log intensity, higher = more binding, comparable within an allelic series)","12.4 upbm affinity estimate (log intensity, higher = more binding, comparable within an allelic series)","12.6 upbm affinity estimate (log intensity, higher = more binding, comparable within an allelic series)","12.5 upbm affinity estimate (log intensity, higher = more binding, comparable within an allelic series)",–,"13.8 upbm affinity estimate (log intensity, higher = more binding, comparable within an allelic series)","10.8 upbm affinity estimate (log intensity, higher = more binding, comparable within an allelic series)","11.8 upbm affinity estimate (log intensity, higher = more binding, comparable within an allelic series)","11.3 upbm affinity estimate (log intensity, higher = more binding, comparable within an allelic series)","13.8 upbm affinity estimate (log intensity, higher = more binding, comparable within an allelic series)",–,–,"11.2 upbm affinity estimate (log intensity, higher = more binding, comparable within an allelic series)","10.8 upbm affinity estimate (log intensity, higher = more binding, comparable within an allelic series)","13.2 upbm affinity estimate (log intensity, higher = more binding, comparable within an allelic series)"
AGCAATTA,"9.96 upbm affinity estimate (log intensity, higher = more binding, comparable within an allelic series)",–,"12.4 upbm affinity estimate (log intensity, higher = more binding, comparable within an allelic series)",–,"11.8 upbm affinity estimate (log intensity, higher = more binding, comparable within an allelic series)",–,–,–,"13.3 upbm affinity estimate (log intensity, higher = more binding, comparable within an allelic series)",–,"11.8 upbm affinity estimate (log intensity, higher = more binding, comparable within an allelic series)",–,"12.9 upbm affinity estimate (log intensity, higher = more binding, comparable within an allelic series)",–,–,–,"10.8 upbm affinity estimate (log intensity, higher = more binding, comparable within an allelic series)","12.5 upbm affinity estimate (log intensity, higher = more binding, comparable within an allelic series)"
TCAATTAA,–,–,"12.4 upbm affinity estimate (log intensity, higher = more binding, comparable within an allelic series)",–,"11.6 upbm affinity estimate (log intensity, higher = more binding, comparable within an allelic series)",–,"11.8 upbm affinity estimate (log intensity, higher = more binding, comparable within an allelic series)",–,"13.2 upbm affinity estimate (log intensity, higher = more binding, comparable within an allelic series)",–,–,–,"13.3 upbm affinity estimate (log intensity, higher = more binding, comparable within an allelic series)",–,–,–,"10.7 upbm affinity estimate (log intensity, higher = more binding, comparable within an allelic series)","12.4 upbm affinity estimate (log intensity, higher = more binding, comparable within an allelic series)"
CTAATTAG,–,–,"13.5 upbm affinity estimate (log intensity, higher = more binding, comparable within an allelic series)","12.5 upbm affinity estimate (log intensity, higher = more binding, comparable within an allelic series)","12.8 upbm affinity estimate (log intensity, higher = more binding, comparable within an allelic series)","13 upbm affinity estimate (log intensity, higher = more binding, comparable within an allelic series)","13.1 upbm affinity estimate (log intensity, higher = more binding, comparable within an allelic series)",–,"14.3 upbm affinity estimate (log intensity, higher = more binding, comparable within an allelic series)","11.2 upbm affinity estimate (log intensity, higher = more binding, comparable within an allelic series)",–,"11.8 upbm affinity estimate (log intensity, higher = more binding, comparable within an allelic series)","14.1 upbm affinity estimate (log intensity, higher = more binding, comparable within an allelic series)",–,–,"11.7 upbm affinity estimate (log intensity, higher = more binding, comparable within an allelic series)","10.9 upbm affinity estimate (log intensity, higher = more binding, comparable within an allelic series)","13.4 upbm affinity estimate (log intensity, higher = more binding, comparable within an allelic series)"
GGCAGGCC,–,–,–,"9.11 upbm affinity estimate (log intensity, higher = more binding, comparable within an allelic series)",–,"9.17 upbm affinity estimate (log intensity, higher = more binding, comparable within an allelic series)","9.21 upbm affinity estimate (log intensity, higher = more binding, comparable within an allelic series)",–,–,"9.13 upbm affinity estimate (log intensity, higher = more binding, comparable within an allelic series)",–,"9.09 upbm affinity estimate (log intensity, higher = more binding, comparable within an allelic series)",–,–,–,"9.12 upbm affinity estimate (log intensity, higher = more binding, comparable within an allelic series)",–,–
CAATTAGC,–,–,"13.1 upbm affinity estimate (log intensity, higher = more binding, comparable within an allelic series)","11.6 upbm affinity estimate (log intensity, higher = more binding, comparable within an allelic series)","12.3 upbm affinity estimate (log intensity, higher = more binding, comparable within an allelic series)","12.2 upbm affinity estimate (log intensity, higher = more binding, comparable within an allelic series)","12 upbm affinity estimate (log intensity, higher = more binding, comparable within an allelic series)",–,"13.6 upbm affinity estimate (log intensity, higher = more binding, comparable within an allelic series)","10.3 upbm affinity estimate (log intensity, higher = more binding, comparable within an allelic series)",–,"10.8 upbm affinity estimate (log intensity, higher = more binding, comparable within an allelic series)","13.5 upbm affinity estimate (log intensity, higher = more binding, comparable within an allelic series)",–,–,"10.8 upbm affinity estimate (log intensity, higher = more binding, comparable within an allelic series)","10.7 upbm affinity estimate (log intensity, higher = more binding, comparable within an allelic series)","12.6 upbm affinity estimate (log intensity, higher = more binding, comparable within an allelic series)"
CAATTAAG,–,–,"12.5 upbm affinity estimate (log intensity, higher = more binding, comparable within an allelic series)",–,"11.6 upbm affinity estimate (log intensity, higher = more binding, comparable within an allelic series)",–,"11.9 upbm affinity estimate (log intensity, higher = more binding, comparable within an allelic series)",–,"13 upbm affinity estimate (log intensity, higher = more binding, comparable within an allelic series)",–,–,–,"13 upbm affinity estimate (log intensity, higher = more binding, comparable within an allelic series)",–,–,–,"10.7 upbm affinity estimate (log intensity, higher = more binding, comparable within an allelic series)","12.2 upbm affinity estimate (log intensity, higher = more binding, comparable within an allelic series)"
CCAGGTCC,–,–,"8.06 upbm affinity estimate (log intensity, higher = more binding, comparable within an allelic series)",–,"7.95 upbm affinity estimate (log intensity, higher = more binding, comparable within an allelic series)",–,–,–,"10.3 upbm affinity estimate (log intensity, higher = more binding, comparable within an allelic series)",–,–,–,–,–,–,–,"10.5 upbm affinity estimate (log intensity, higher = more binding, comparable within an allelic series)","7.25 upbm affinity estimate (log intensity, higher = more binding, comparable within an allelic series)"
ACTAATTA,"10.1 upbm affinity estimate (log intensity, higher = more binding, comparable within an allelic series)","12.5 upbm affinity estimate (log intensity, higher = more binding, comparable within an allelic series)","13.3 upbm affinity estimate (log intensity, higher = more binding, comparable within an allelic series)","12.2 upbm affinity estimate (log intensity, higher = more binding, comparable within an allelic series)","12.6 upbm affinity estimate (log intensity, higher = more binding, comparable within an allelic series)","12.7 upbm affinity estimate (log intensity, higher = more binding, comparable within an allelic series)","12.7 upbm affinity estimate (log intensity, higher = more binding, comparable within an allelic series)",–,"13.8 upbm affinity estimate (log intensity, higher = more binding, comparable within an allelic series)","10.8 upbm affinity estimate (log intensity, higher = more binding, comparable within an allelic series)","11.9 upbm affinity estimate (log intensity, higher = more binding, comparable within an allelic series)","11.4 upbm affinity estimate (log intensity, higher = more binding, comparable within an allelic series)","14 upbm affinity estimate (log intensity, higher = more binding, comparable within an allelic series)",–,–,"11.4 upbm affinity estimate (log intensity, higher = more binding, comparable within an allelic series)","11 upbm affinity estimate (log intensity, higher = more binding, comparable within an allelic series)","13.3 upbm affinity estimate (log intensity, higher = more binding, comparable within an allelic series)"
